pKd: −log10 of the molar value.
Columns and labels:
AAK1 = settings: concentration: 1 μM, replicates: in singlicate; n = 1
ABL1-nonphosphorylated = settings: concentration: 1 μM, replicates: in singlicate; n = 1
ABL1-phosphorylated = settings: concentration: 1 μM, replicates: in singlicate; n = 1
p38-alpha = tested on: T1, p38-alpha
T1 construct: gene MAPK14

TRKA = tested on: T2, TRKA
T2 construct: gene NTRK1

[1] = tested on: TYK2(JH2domain-pseudokinase)
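Wherever %Inh is given: KINOMEscan kinase panel screen.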
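Wherever pKd is given: kd values determined as follow-up on hits from a single-replicate KINOMEscan panel screen.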

In the case of Nc1n[nH]c2nnc(-c3ccccc3)cc12 [SB-517389], the pKd (TSSK3) was under 5.00, the “%Inh” value (AAK1) was 16% and the “%Inh” value (ABL1-nonphosphorylated) was 11%. For the same molecule, the “%Inh” value (ABL1-phosphorylated) was 5%.

With O=C(Nc1ccccc1F)NC1CCN(c2ccnc(Nc3ccc(F)cc3)n2)C1 (centres unmarked) [GSK1379722] the “%Inh” value (AAK1) was 0%, the “%Inh” value (ABL1-nonphosphorylated) was 0% and the “%Inh” value (ABL1-phosphorylated) was 0%.

For COc1ccc(NC(=O)c2ccc(-c3cc(-c4nnc(C)o4)ccc3C)cc2)cc1 [GW595885], the pKd (p38-alpha) was 6.74, the “%Inh” value (AAK1) was 0% and the “%Inh” value (ABL1-nonphosphorylated) was 0%. For the same molecule, the “%Inh” value (ABL1-phosphorylated) was 0%.

O=C(NCCCN1CCCC1=O)c1cnc(NCc2cc(Cl)ccc2Cl)nc1NC1CCNCC1 was tested, and the “%Inh” value (AAK1) was 0%, the “%Inh” value (ABL1-nonphosphorylated) was 0% and the “%Inh” value (ABL1-phosphorylated) was 0%.

In the case of CC(C)(C)OC(=O)NC1CCCN(c2cc(-c3ccc4c(N)n[nH]c4c3)nc(N)n2)C1 (centres unmarked) [GSK2286096], the pKd (TSSK3) was under 5.00, the “%Inh” value (AAK1) was 60% and the “%Inh” value (ABL1-nonphosphorylated) was 0%. The “%Inh” value (ABL1-phosphorylated) was 0%.

In the case of CC(=O)Nc1n[nH]c2ncc(-c3ccccc3)cc12 [SB-548492], the pKd (TRKA) was 5.60, the pKd [1] was 6.24 and the “%Inh” value (AAK1) was 0%. For the same molecule, the “%Inh” value (ABL1-nonphosphorylated) was 49% and the “%Inh” value (ABL1-phosphorylated) was 20%.

For Cc1ccc(O)cc1Nc1cc(C(F)(F)F)nc2ccc(-c3ccncc3)cc12 [GW630823], the “%Inh” value (AAK1) was 0%, the “%Inh” value (ABL1-nonphosphorylated) was 21% and the “%Inh” value (ABL1-phosphorylated) was 7%.

In the case of COc1ccc(-c2oc3ncnc(N)c3c2-c2ccc(OC)cc2)cc1 [SB-589132], the pKd [1] was 5.80, the “%Inh” value (AAK1) was 6% and the “%Inh” value (ABL1-nonphosphorylated) was 21%. For the same molecule, the “%Inh” value (ABL1-phosphorylated) was 10%.

With Cl.O=S(=O)(c1cccc(F)c1)c1ccc(Nc2ncnc3cc(Br)sc23)cc1Cl [GSK306886] the “%Inh” value (AAK1) was 16%, the “%Inh” value (ABL1-nonphosphorylated) was 0% and the “%Inh” value (ABL1-phosphorylated) was 0%.

For CS(=O)(=O)CCNCc1nc(-c2ccc3ncnc(Nc4ccc(OCc5cccc(F)c5)c(Cl)c4)c3c2)cs1.Cl [GW583340], the pKd (TXK) was under 5.00, the pKd (ZAK) was under 5.00 and the “%Inh” value (AAK1) was 19%. For the same molecule, the “%Inh” value (ABL1-nonphosphorylated) was 0% and the “%Inh” value (ABL1-phosphorylated) was 0%.
